Results: PubChem BioAssay (Tox21)
Inconclusive results are not listed. A structure can be active in one record and inactive in another. Activity calls are given as the source filed them. Unless noted, the call rests on the fitted dose curve; in most records, active means well fitted curve in the direction sought with a large enough effect in the repeat runs; inconclusive means weak or mixed curves; inactive means no such curve, though single readings can be large; an effect the other way counts as inactive or inconclusive.

Columns and labels:
[1] = qHTS assay for small molecules that induce genotoxicity in human embryonic kidney cells expressing luciferase-tagged ATAD5 (AID 651632); further: nearly all actives have a fitted effect of over 15% in size; further: potency means the concentration at half of the fitted maximal effect
Outline: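 Reporter cells (HEK293T) express luciferase-tagged ATAD5, a protein that accumulates after DNA damage. Treat 16 hr at 37C/5% CO2, add Amplite, wait 30 min at RT, and read luminescence.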

[2] = qHTS assay for small molecule agonists of the p53 signaling pathway - cell viability (AID 651633; calls by dose curve; further: nearly all actives have a fitted effect of over 30% in size; further: potency means the concentration at half of the fitted maximal effect)
Outline: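 p53RE-bla cells, seeded at 4,000 per well and rested 5 h at 37 C/5% CO2, received compounds in DMSO for 16 h at 37 C. CellTiter-Glo was then added, and luminescence was read after 30 min at room temperature to gauge cytotoxicity.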

[3] = qHTS assay for small molecules that induce genotoxicity in human embryonic kidney cells expressing luciferase-tagged ATAD5 - cell viability (AID 651634; calls by dose curve; further: nearly all actives have a fitted effect of over 25% in size; further: potency means the concentration at half of the fitted maximal effect)
Outline: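 Seeding of 2,000 HEK293T ATAD5-luciferase cells per well preceded pin-tool compound transfer. Plates sat 15.5 hr at 37C under 5% CO2, then fluorescence was read after 30 min with CellTiter-Fluor.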

[4] = qHTS assay for small molecule disruptors of the mitochondrial membrane potential - cell viability (AID 720634; calls by dose curve;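 further: human HepG2 liver cancer cells; series mostly up to about 83 µM; nearly all actives have a fitted effect of over 20% in size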)
Outline: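 Measuring cytotoxicity alongside mitochondrial potential, the screen quantified ATP by luminescence in HepG2 cells after 1 hr compound incubation and a 30 min room-temperature CellTiter-Glo step.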

[5] = qHTS assay to test for compound auto fluorescence at 590 nm (red) in HepG2 cells (AID 720674)
Outline: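 Compound auto-fluorescence is scored relative to Rose Bengal sodium, measured at 540/590 nm in live HepG2 cultures after 1 hr compound contact (37 C, 5% CO2).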

[6] = qHTS assay to test for compound auto fluorescence at 535 nm (green) in HepG2 cells (AID 720675)
[7] = qHTS assay to test for compound auto fluorescence at 590 nm (red) in HEK293 cells (AID 720679)
Outline: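 Plates of HEK293 cells (10% dialyzed FBS) are treated with 23 nL compound or DMSO vehicle after a 4-5 hr attachment period, incubated overnight at 37C, and read for red fluorescence at 540/590nm.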

[8] = qHTS assay to test for compound auto fluorescence at 535 nm (green) in HEK293 cells (AID 720680)
[9] = qHTS assay to test for compound auto fluorescence at 460 nm (blue) in HEK293 cell free culture (AID 720681)
Outline: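 Test compounds were pinned into cell-free culture medium (DMEM with 10% FBS) and fluorescence was read directly at Ex/Em 405/460 nm. Signals were expressed as fluorescence equivalents of triamterene, with DMSO vehicle as control.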

[10] = qHTS assay to test for compound auto fluorescence at 535 nm (green) in HEK293 cell free culture (AID 720682)
Outline: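 Green-channel intensity (Ex/Em 485/535 nm) was recorded from compound-treated wells containing only DMEM with 10% FBS. Fluorescein provided the equivalency standard.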

[11] = qHTS assay to test for compound auto fluorescence at 590 nm (red) in HEK293 cell free culture (AID 720683)
Outline: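 Tox21 10K library compounds were pinned into cell-free DMEM with 10% FBS and fluorescence was read at excitation 540 nm. Activity is expressed as Rose Bengal sodium equivalency.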

[12] = qHTS assay to test for compound auto fluorescence at 590 nm (red) in HepG2 cell free culture (AID 720684)
Outline: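 Red fluorescence (540 nm excitation, 590 nm emission) was measured after compound transfer into cell-free MEM supplemented with 10% FBS. Values are equivalencies against Rose Bengal sodium.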

[13] = qHTS assay to test for compound auto fluorescence at 535 nm (green) in HepG2 cell free culture (AID 720686)
[14] = qHTS assay to test for compound auto fluorescence at 460 nm (blue) in HepG2 cells (AID 720687)
Outline: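 Cells (2,000/well in MEM with 10% FBS) attached overnight at 37 C, then were exposed to compound or DMSO for 1 hr at 37 C, 5% CO2. Fluorescence read at Ex/Em 405/460 nm, expressed as triamterene-equivalent signal.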

[15] = target: Glucocorticoid receptor (Homo sapiens) (UniProt P04150); assay: qHTS assay to identify small molecule agonists of the glucocorticoid receptor (GR) signaling pathway (AID 720691; active means well fitted activation curve with a large enough effect in the signal ratio in the repeat runs, not every such curve was filed as active; the % refers to the signal ratio)
Chain of Glucocorticoid receptor (Homo sapiens) (P04150 whole entry, looked up): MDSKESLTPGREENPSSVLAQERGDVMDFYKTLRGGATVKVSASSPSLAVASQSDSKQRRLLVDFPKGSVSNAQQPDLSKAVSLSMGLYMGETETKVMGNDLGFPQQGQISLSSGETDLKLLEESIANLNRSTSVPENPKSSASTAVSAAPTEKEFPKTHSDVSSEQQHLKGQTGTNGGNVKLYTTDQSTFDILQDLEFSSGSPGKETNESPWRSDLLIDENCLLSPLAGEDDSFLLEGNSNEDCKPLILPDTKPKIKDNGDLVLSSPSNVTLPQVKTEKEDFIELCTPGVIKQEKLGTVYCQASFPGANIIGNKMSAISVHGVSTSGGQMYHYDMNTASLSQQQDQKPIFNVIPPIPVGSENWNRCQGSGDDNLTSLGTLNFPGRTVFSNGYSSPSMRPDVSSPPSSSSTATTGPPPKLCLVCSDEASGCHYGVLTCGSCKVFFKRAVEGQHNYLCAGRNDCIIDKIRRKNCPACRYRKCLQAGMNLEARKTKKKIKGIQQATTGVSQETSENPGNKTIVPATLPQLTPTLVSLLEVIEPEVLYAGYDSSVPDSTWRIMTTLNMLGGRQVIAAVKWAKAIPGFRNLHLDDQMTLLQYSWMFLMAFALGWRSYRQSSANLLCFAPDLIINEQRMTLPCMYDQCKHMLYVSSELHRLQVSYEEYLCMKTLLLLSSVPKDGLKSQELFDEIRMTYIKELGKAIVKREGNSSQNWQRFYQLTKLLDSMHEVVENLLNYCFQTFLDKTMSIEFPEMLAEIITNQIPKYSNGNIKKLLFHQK
Outline: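 Reporter read-out: fluorescence intensity following 2 h room-temperature LiveBLAzer B/G FRET substrate loading. Prior step: GR-bla HeLa cells held 4 h, then treated 18 h at 37 C.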

[16] = target: Glucocorticoid receptor (Homo sapiens) (UniProt P04150); assay: qHTS assay to identify small molecule antagonists of the glucocorticoid receptor (GR) signaling pathway (AID 720692; active means well fitted inhibition curve with a large enough effect in the signal ratio in the repeat runs, not every such curve was filed as active; the % refers to the signal ratio)
Outline: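 Dexamethasone (5 nM final) stimulated a stably integrated GRE-beta-lactamase reporter in HeLa cells during 18 h co-incubation with compounds; signal was quantified as fluorescence intensity of B/G FRET substrate after 2 h.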

[17] = qHTS assay for small molecule disruptors of the mitochondrial membrane potential (AID 720635); further: potency means the concentration at half of the fitted maximal effect
Outline: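 HepG2 cells (2,000/well) attached overnight at 37C, then took compound for 1 hr at 37C, 5% CO2. Mito-MPS dye was added for 30 min; fluorescence was read at 490/535 nm (monomers) and 540/590 nm (aggregates).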

[18] = qHTS assay to test for compound auto fluorescence at 460 nm (blue) in HEK293 cells (AID 720678)
Outline: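 After cell attachment (4-5 hr, 37C), compounds were pinned onto HEK293 monolayers in 10% dialyzed FBS medium. The blue channel (405/460 nm) was read following overnight culture. Equivalency was calculated against triamterene.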

[19] = qHTS assay to test for compound auto fluorescence at 460 nm (blue) in HepG2 cell free culture (AID 720685)
Outline: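 Compound (23 nL) or DMSO pinned into cell-free MEM with 10% FBS; blue fluorescence read at 405/460 nm excitation/emission, expressed as auto-fluorescence equivalency to triamterene.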

Measured: Potency

CC1=C(Br)C(=O)C(Br)=C/C1=C(/c1ccccc1S(=O)(=O)O)c1cc(Br)c(O)c(Br)c1C
inactive: [1] | [2] | [4] | [5] | [6] | [7] | [8] | [9] | [10] | [11] | [12] | [13] | [14] | [15] | [16]
active: [3] 37 µM

CCCCCC[C@@H](O)C/C=C\CCCCCCCC(=O)O
21.1 µM (active) and inactive: [2]
inactive: [1] | [3] | [17] | [5] | [6] | [18] | [7] | [8] | [9] | [10] | [11] | [12] | [19] | [13] | [14] | [16]

CN1C(=O)OC(C)(C)C1=O
inactive: [1] | [2] | [3] | [4] | [6] | [18] | [7] | [8] | [9] | [10] | [11] | [12] | [19] | [13] | [15] | [16]

CN(C)CCN1C(=O)c2ccccc2N(C)c2ccccc21
inactive: [1] | [2] | [3] | [4] | [6] | [18] | [7] | [9] | [10] | [11] | [12] | [19] | [13] | [14]

COC(=O)C1=C(C)NC(C)=C(C(=O)O[C@@H]2CCCN(Cc3ccccc3)C2)[C@@H]1c1cccc([N+](=O)[O-])c1
inactive: [1] | [2] | [5] | [6] | [18] | [7] | [9] | [10] | [11] | [19] | [13]
active: [17] 13.3 µM

CCOC(=O)c1ccc(C#Cc2ccc3c(c2)C(C)(C)CCS3)nc1
inactive: [1] | [2] | [3] | [5] | [6] | [7] | [10] | [11] | [12] | [13] | [15]

O=C(O)c1cccc(-c2noc(-c3ccccc3F)n2)c1
active: [1] 0.0237 µM | [2] 29.8 µM
inactive: [3] | [17] | [5] | [6] | [18] | [7] | [8] | [9] | [10] | [11] | [12] | [19] | [13] | [14] | [15] | [16]

O=C(O)CCCCCCCCCCCBr
inactive: [1] | [2] | [3] | [5] | [6] | [18] | [7] | [8] | [9] | [10] | [11] | [12] | [19] | [13] | [14] | [15] | [16]

CN1C[C@H](C(=O)N[C@]2(C)O[C@@]3(O)[C@@H]4CCCN4C(=O)[C@H](Cc4ccccc4)N3C2=O)C[C@@H]2c3cccc4[nH]cc(c34)C[C@H]21
inactive: [1] | [2] | [4] | [5] | [6] | [18] | [7] | [8] | [9] | [10] | [11] | [19] | [13] | [14] | [16]

O=C1c2ccccc2C(=O)N1CCc1noc(-c2ccc(CN3CCCCCC3)s2)n1
inactive: [1] | [2] | [3] | [4] | [6] | [18] | [7] | [8] | [9] | [10] | [11] | [12] | [13] | [14]

C[C@@H]1CC(=O)NN=C1c1ccc(NN=C(C#N)C#N)cc1
active: [2] 6.68 µM | [3] 23.7 µM | [17] 23.7 µM
inactive: [1] | [5] | [6] | [18] | [7] | [8] | [9] | [10] | [11] | [12] | [19] | [13] | [14]

CCOc1cccc(-n2cc(C(=O)N3CCN(c4cc(C(=O)O)c5ccccc5c4)CC3)nc2-c2ccc(C)cc2)c1
inactive: [1] | [4] | [6] | [18] | [7] | [8] | [9] | [10] | [11] | [19] | [13] | [14]
active: [2] 20.7 µM

OC[C@H]1O[C@@H](n2cnc3c(=S)nc[nH]c32)[C@H](O)[C@@H]1O
inactive: [1] | [3] | [4] | [5] | [6] | [18] | [7] | [9] | [10] | [11] | [12] | [19] | [13] | [14] | [15]
active: [17] 0.211 µM

Cc1ccc(Cl)c(Nc2ccccc2C(=O)O)c1Cl
inactive: [1] | [2] | [3] | [5] | [6] | [18] | [7] | [9] | [10] | [11] | [12] | [19] | [13] | [14]

CN1CCCC(n2nc(Cc3ccc(Cl)cc3)c3ccccc3c2=O)CC1 (stereo not given)
inactive: [1] | [2] | [3] | [5] | [6] | [18] | [7] | [9] | [10] | [11] | [12] | [19] | [13] | [14] | [16]

c1ccc(C[n+]2cccc3ccccc32)cc1
inactive: [1] | [2] | [3] | [5] | [6] | [18] | [7] | [8] | [9] | [10] | [11] | [12] | [19] | [13] | [14] | [15]
